Shown are actives, neighbours in structure and some others; about 4.1% of the full set was active somewhere.
NALP1 yeast inh – blocks the NALP1 inflammasome reconstituted in yeast | S. cerevisiae NALP1/ASC/caspase-1 growth, X-gal OD620, 72 h | inhibition, % at 10 µM | 280,000 compounds, 0.61% hits; in the data active means inhibition mostly above about 24%, no sharp cut-off; inactive means mostly below about 32%
TIM10 inh – growth inhibitors of TIM10 yeast strain; S. cerevisiae TIM10 strain growth, BacTiter-Glo luminescence, 24 h; inhibition, % at 10 µM; 330,000 compounds, 1.4% hits;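 active means inhibition of 40% or more at the single tested concentration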;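 further: wild-type TIM10 isogenic control strain grown at permissive 25 °C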
tim23-1 inh – growth inhibitors of tim23-1 mutant yeast; 330,000 compounds, 1.3% hits; S. cerevisiae tim23-1 growth, BacTiter-Glo luminescence, 24 h; inhibition, % at 20 µM; AID 463212;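 active means growth inhibition of the mutant yeast at or above 50%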;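 further: temperature-sensitive mutant grown at 25 °C; plate controls were DMSO-treated mutant yeast for no effect and medium wells lacking yeast for full effect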
PfHsp90 yeast 2 – growth inhibition of yeast expressing Plasmodium Hsp90 | 310,000 compounds, 0.32% hits | inhibition, % at 9.4 µM | S. cerevisiae expressing PfHsp90, BacTiter-Glo ATP, 48 h; yeast lacking PDR1 and PDR3 efflux regulators | AID 504621;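 active means every replicate shows inhibition above about 80%, whatever the replicate mean, limit read from the data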;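 further: 0% = DMSO neutral controls and 100% = 20 µM radicicol positive controls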
tim10-1 inh – inhibits growth of tim10-1 mutant yeast. S. cerevisiae tim10-1 ts strain growth, BacTiter-Glo, 24 h. inhibition, % at 20 µM. 330,000 compounds, 2.2% hits. AID 463190;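 active means inhibition of at least 40%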;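 further: mutant grown at 25 °C; 0% = DMSO wells with yeast and 100% = wells holding no yeast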
NLRP3 yeast inh – blocks the NALP3 inflammasome reconstituted in yeast | inhibition, % at 10 µM | 330,000 compounds, 0.39% hits | Yeast reconstituted NLRP3/ASC/caspase-1, beta-gal luminescence, 24 h;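 active means inhibition of 50% or more; inactive means inhibition below 50%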;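 further: plate controls were induced DMSO wells for no effect and uninduced yeast grown without galactose for full effect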
tim10 confirm – confirmation of TIM10 yeast growth inhibitors; shares compounds with TIM10 inh; S. cerevisiae tim10 strain growth, BacTiter-Glo luminescence, 24 h; inhibition, % at 10 µM; 4,600 compounds, 63% hits;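 active means inhibition of yeast growth at or above a set limit in either of two replicates at 10 µM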;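 further: this counterscreen used the strain with wild-type TIM10; 0% = yeast with DMSO and 100% = medium wells lacking yeast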
* hit, by the source's call; . = no result given.

SMILES | NALP1 yeast inh | TIM10 inh | tim23-1 inh | PfHsp90 yeast 2 | tim10-1 inh | NLRP3 yeast inh | tim10 confirm
CC1CCC(NC(=O)CN2C(=O)NC3(CCCCCC3)C2=O)CC1 (stereo not given) | . | 11 | 6 | 8 | -13 | -7 | .
O=C(NCCc1ccncc1)Nc1cccc(Cl)c1 | 6 | 14 | 6 | 8 | 11 | 12 | .
CCOC(=O)c1ccc(N2C(=O)CC(N(C)CCc3ccc(OC)c(OC)c3)C2=O)cc1 (stereo not given) | 21 | 43* | 36 | 112* | 35 | 25 | 46*
O=[N+]([O-])c1ccc(N2N=C(c3ccccc3)CC2c2ccccc2O)cc1 (stereo not given) | 14 | 42* | 9 | 108* | 13 | 20 | 60*
N/C(=N\OC(=O)c1ccc(Cl)cc1)c1ccccn1 | 12 | 62* | 48 | . | 37 | 14 | 47*
O=C(Nc1ccc(C(O)(C(F)(F)F)C(F)(F)F)cc1)c1ccc(Cl)c([N+](=O)[O-])c1 | 35 | 59* | 30 | 13 | 38 | 12 | 2
Nc1ccc2c(c1)C(=O)c1ccccc1C2=O | . | 2 | -3 | . | 6 | 4 | .
COc1ccc(Nc2nc(N)c([N+](=O)[O-])c(NCCO)n2)cc1 | . | 16 | 18 | . | 9 | 10 | .
CC(Sc1ccccc1)C(=O)N/N=C/c1cccnc1 (stereo not given) | 10 | -7 | 0 | 15 | 18 | -10 | .
COc1ccc2occ(C(=O)c3cccs3)c2c1 | -8 | 42* | 28 | -17 | 7 | 25 | 39*
CN(Cc1ccc(Cl)cc1)C(=O)COC(=O)c1ccc(-c2ccc(O)cc2)cc1 | . | -6 | -7 | -17 | -3 | 15 | .
O=[N+]([O-])c1ccc(COP(=O)(O)OCc2ccc([N+](=O)[O-])cc2)cc1 | . | -5 | 10 | . | -15 | 6 | .
COc1ccc(CNC(=O)COC(=O)c2[nH]c(C)c(C(C)=O)c2C)cc1OC | . | 3 | -6 | -8 | -4 | 7 | .
COc1cc(/C=C/c2cc[n+](C)cc2)ccc1OCC(=O)Nc1ccc(Cl)c(Cl)c1 | 19 | 42* | 22 | -2 | 4 | 3 | 16
O=C(/C=C/c1ccc(Br)cc1)c1ccc(NC(=O)c2ccco2)cc1 | . | 41* | 35 | -18 | 33 | 20 | 8
Cc1ccc(O)c(-c2cc(-c3ccccc3F)[nH]n2)c1 | -6 | 48* | 18 | 10 | 39 | 16 | 43*
O=C(Nc1ccc(Cl)c(Cl)c1)O/N=C/c1ccncc1 | 10 | 43* | 8 | 3 | 29 | 6 | -24
COc1ccc2nc3sc(C(=O)NCCCN4CCc5ccccc5C4)cc3cc2c1 | -1 | 49* | 43 | -19 | 14 | -3 | 57*
O=S(=O)(c1ccc(=S)[nH]c1)N1CCN(Cc2ccccc2)CC1 | . | 5 | 10 | . | -4 | 4 | .
COC(=O)c1cn(-c2ccccc2)nc1-c1ccccc1 | 0 | 11 | 21 | 7 | 11 | 30 | .
COc1ccc(-c2nn(-c3ccccc3)cc2/C=N/O)cc1OC | 4 | 18 | 27 | -12 | 21 | 18 | .
Cc1ccc(NCc2nnc(SCC(=O)N(Cc3ccccc3)C(C)(C)C)o2)c(C)c1 | 16 | 41* | 29 | -15 | 34 | 5 | 16
O=C(/C=C/c1cccs1)c1ccc(Br)cc1 | -6 | 17 | 13 | 1 | 6 | 18 | .
COc1ccc(CNC(=O)C[C@H]2C[C@H](C(=O)N3CCCCC3)[C@@]3(C)c4[nH]c5ccc(Cl)cc5c4CCN3C2=O)cc1OC | . | -7 | 32 | -5 | 11 | . | .
O=C(Oc1ccc(OC(=O)c2ccco2)c(S(=O)(=O)c2ccc(Cl)cc2)c1)c1ccco1 | 20 | 49* | 32 | -53 | 25 | 6 | -6
SMILES | NALP1 yeast inh | TIM10 inh | tim23-1 inh | PfHsp90 yeast 2 | tim10-1 inh | NLRP3 yeast inh | tim10 confirm
CC(=O)Oc1ccc2ccccc2c1C(NC(=O)Cc1ccccc1)c1ccc(Cl)cc1 (stereo not given) | -10 | 40* | 39 | -76 | 24 | 17 | 30
O=C(c1ccc([N+](=O)[O-])o1)N1CCN(c2nc3c(Cl)cccc3s2)CC1 | . | 56* | 6 | -48 | 24 | 39 | 85*
COc1ccccc1OCCCN1C(=O)C(=O)c2cccc(C)c21 | 9 | 18 | 37 | 17 | 9 | 24 | .
CC(C)(C)c1cc(C(c2cccnc2)N2CCN(CCO)CC2)cc(C(C)(C)C)c1O (stereo not given) | 15 | 41* | 42 | 105* | 21 | 44 | 54*
COc1cccc(-c2sc3ccccc3c2-c2ccc(OCCN(C)C)cc2)c1 | . | 50* | -1 | 38 | -8 | 47 | 52*
Clc1ccc(OCc2nc(-c3ccccn3)n[nH]2)cc1 | 26 | 14 | 48 | -10 | 21 | 25 | .
COCc1[nH]nc2c1C(c1sccc1C)C(C#N)=C(N)O2 (stereo not given) | -13 | 53* | 31 | 8 | 34 | 21 | 28*
COc1ccc(Nc2ccc3c(c2)=NC2(CCCCC2)[N+]=3[O-])cc1 | 40* | 47* | 36 | . | 37 | 23 | 4
CCOc1ccc(/C=C2\SC(=S)N(CC(=O)Nc3ccccn3)C2=O)cc1 | 25 | 8 | 6 | -10 | 11 | 21 | .
Cc1ccc(NC(=O)CC(=O)Nc2ccc(C)c(C)c2)cc1C | 9 | -5 | 0 | 9 | -37 | 26 | .
COc1ccccc1NC(=O)C(=O)NCCC1CCCCN1S(=O)(=O)c1ccc(F)cc1 (stereo not given) | . | 17 | 31 | -3 | 24 | 21 | .
Cc1c(C(=O)NC(=S)Nc2ccccc2N2CCCC2)cccc1[N+](=O)[O-] | 11 | 42* | 42 | -9 | 39 | 21 | 32*
O=S(=O)(Cc1ccc(Cl)cc1)CC(O)COCc1ccccc1 (stereo not given) | 7 | 24 | 21 | 9 | 23 | 14 | .
Cc1cc2nc(/C=C/c3nc4cc(C)c(C)cc4[nH]3)[nH]c2cc1C | 9 | . | . | -11 | . | . | .
N#CC1(NC(=O)COC(=O)c2nc(Cl)c(Cl)c(N)c2Cl)CCCCC1 | . | -5 | 4 | -1 | -7 | 3 | .
CC(=O)Nc1cccc(Oc2nc(C(F)(F)F)nc3ccccc23)c1 | -35 | 29 | 33 | -2 | 18 | 22 | .
Cc1cc2nc(/C=C/c3cccnc3)[nH]c2cc1C | 3 | 51* | 38 | 6 | -4 | 24 | 69*
COc1ccccc1-n1cnc2c(c1=O)c1nc3ccccc3nc1n2-c1ccc(C)cc1 | 20 | 46* | 34 | -11 | 39 | -4 | 21
